In PubChem BioAssay AID720690 (Broad Institute, 2013):
Measured potencies and affinities stand elsewhere. Active and inactive are the calls of the source.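 The calls were made as follows: active = every repeat run showing a signal drop whose fitted half-maximal concentration is at most twice the top tested concentration; inconclusive = repeat runs disagree, or flat partial drop, or poor fit; inactive = the rest.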

Assay: HEK293T cytotoxicity, dose response, cytotoxicity control for miR-122 modulator project, cell-based, activator set, cherry-pick (AID 720690)
Conditions: HEK293T viability, CellTiter-Glo luminescence, 48 h; series mostly up to 26 µM

Row | Structure (SMILES) | outcome
1 | C/C=C/c1ccc([C@@H]2[C@@H](CO)N(C(C)=O)[C@H]2CN(C(=O)COC)C(C)C)cc1 | inactive
2 | C[C@H](CO)N1C[C@H](C)[C@H](CN(C)S(=O)(=O)c2ccc(F)cc2)Oc2ccc(NS(C)(=O)=O)cc2C1=O | inactive
3 | CO[C@H]1CN(C)C(=O)c2ccc(NS(C)(=O)=O)cc2OC[C@H](C)N(C(=O)CN(C)C)C[C@H]1C | inactive
4 | CCCNC(=O)C[C@@H]1CC[C@@H]2[C@@H](COc3ccc(NC(=O)c4ccc(C(F)(F)F)cc4)cc3C(=O)N2C)O1 | inactive
5 | COc1cccc(CNC(=O)C[C@@H]2CC[C@H]3[C@H](COc4ccc(NS(=O)(=O)c5ccccc5F)cc4C(=O)N3C)O2)c1 | inactive
6 | COC(=O)C[C@H]1CC[C@@H]2[C@@H](COc3ccc(NC(=O)Nc4cccc(F)c4)cc3C(=O)N2C)O1 | inactive
7 | CCC(=O)N1[C@H](CN(CC)C(=O)c2ccccc2)[C@@H](c2ccccc2)[C@@H]1CO | inactive
8 | COC(=O)C[C@@H]1CC[C@@H]2[C@@H](COc3ccc(NC(=O)c4cc(F)cc(F)c4)cc3C(=O)N2C)O1 | inactive
9 | O=C(c1ccccc1)N1C[C@H]2[C@@H](c3ccccc31)[C@@H](CO)N2C(=O)CN1CCOCC1 | inactive
10 | CN1C(=O)c2cc(NC(=O)c3cccs3)ccc2OC[C@@H]2O[C@@H](CC(=O)NCCN3CCCCC3)CC[C@H]21 | inactive
11 | Cc1cc(C)cc(NC(=O)Nc2ccc3c(c2)C(=O)N(C)[C@@H]2CC[C@H](CC(=O)O)O[C@@H]2CO3)c1 | inactive
12 | Cc1nnsc1Sc1cccc(C(F)(F)F)c1 | inactive
